In the library only some 10% were active in any assay of this set; here they are far more common.
G9a block – blocks human histone lysine methyltransferase G9a. actives 8.8% (n = 350,000). Potency, µM (top dose mostly 102 µM), hits mostly inhibitors. G9a H3K9 monomethylation, AlphaScreen, 2 h. AID 504332; also: nearly all actives have a fitted effect of over 75% in size
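AlphaScreen detection with an anti-monomethyl H3K9 antibody quantified product after a 2 h room-temperature reaction containing 500 nM biotinylated H3K9 peptide, 20 µM SAM and 20 nM enzyme, which had been preincubated 15 min with compound.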
HP1b chromo inh – inhibitors of HP1-beta chromodomain binding to methylated histone tails | P83916 | AlphaScreen HP1-beta / biotin-H3K9me3 peptide binding | Potency, µM (series often up to 114 µM), hits mostly inhibitors | actives 0.56% (n = 390,000) | AID 540317; also: nearly all actives have a fitted effect of over 70% in size
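HP1-beta protein (50 nM final) preincubated 30 min at room temperature with biotinylated H3(1-18)K9me3 peptide (50 nM) in PBS pH 7.4, 0.01% Tween-20, then compound added for 30 min. AlphaScreen streptavidin donor/nickel chelate acceptor beads (10 ug/mL final), 30 min dark, luminescence read.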
JMJD2A Tudor – inhibitors of human JMJD2A Tudor domain. actives 4.4% (n = 390,000). Potency, µM (top dose mostly 114 µM), actives largely listed as inhibitors. AlphaScreen JMJD2A-Tudor / H3K4me3 peptide binding. O75164. AID 504339; also: nearly all actives have a fitted effect of over 50% in size
BAZ2B inh – inhibitors of human BAZ2B bromodomain. Q9UIF8. AlphaScreen BAZ2B-H3K14Ac peptide displacement. Potency, µM (doses to about 114 µM), actives largely listed as inhibitors. actives 4.4% (n = 360,000); also: nearly all actives have a fitted effect of over 60% in size
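Multi-concentration screen (max 110 uM) measuring displacement of acetylated histone H3 peptide from BAZ2B by AlphaScreen, using 50 nM protein, 50 nM peptide and 10 ug/mL streptavidin donor plus Ni-chelate acceptor beads.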
GLS inhibitor – blocks human kidney-isoform glutaminase activity. O94925. GLS enzymatic activity, qHTS titration. Potency, µM (titrated, usually from 45.5 µM), usual class: inhibitors. actives 0.21% (n = 410,000). AID 624170
Target sequence (O94925 whole entry, looked up, canonical isoform): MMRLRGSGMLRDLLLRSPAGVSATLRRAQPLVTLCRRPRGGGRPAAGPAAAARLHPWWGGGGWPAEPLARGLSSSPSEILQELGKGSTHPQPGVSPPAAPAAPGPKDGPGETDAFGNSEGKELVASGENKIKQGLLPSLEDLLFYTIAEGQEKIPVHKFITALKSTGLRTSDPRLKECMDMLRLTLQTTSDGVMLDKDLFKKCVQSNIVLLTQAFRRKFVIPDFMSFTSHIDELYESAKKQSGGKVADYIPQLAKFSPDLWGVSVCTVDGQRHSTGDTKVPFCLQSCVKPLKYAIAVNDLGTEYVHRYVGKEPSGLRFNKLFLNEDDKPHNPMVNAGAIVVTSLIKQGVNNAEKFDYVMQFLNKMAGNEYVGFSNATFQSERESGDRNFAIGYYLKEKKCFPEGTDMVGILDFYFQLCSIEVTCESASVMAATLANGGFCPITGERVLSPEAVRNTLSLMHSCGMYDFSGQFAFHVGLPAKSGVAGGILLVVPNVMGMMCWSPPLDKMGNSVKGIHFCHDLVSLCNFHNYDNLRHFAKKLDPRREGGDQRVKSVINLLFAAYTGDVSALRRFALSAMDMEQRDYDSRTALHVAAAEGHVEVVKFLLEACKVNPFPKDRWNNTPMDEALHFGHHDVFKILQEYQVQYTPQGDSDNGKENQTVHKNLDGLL
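hKGA in 45 mM KH2PO4 (pH 8.2), 0.02% Tween-20 with compound, then 1mM L-Glutamine (stock as added) plus glutamate oxidase/HRP/Amplex red coupling mix. Fluorescence read initially and after 30 min at RT; signal change reflects glutamate formation.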
A number is an active result; . = inactive; ? = inconclusive; / = no result given; [ ] = remark or other dose. Calls follow the shape of the dose curve; as a rule, active = well fitted curve in the direction sought with a large enough effect; inconclusive = small, poorly fitted or top-dose-only effect, or another doubt; inactive = no such curve, though single readings can be large; an effect the other way counts as inactive or inconclusive.

SMILES	G9a block	HP1b chromo inh	JMJD2A Tudor	BAZ2B inh	GLS inhibitor
Oc1ccc2ccccc2c1CN1CCCCC1	/	.	.	/	.
CN(Cc1ccco1)C(=O)CCc1nc2sc3c(c2c(=O)[nH]1)CCCC3	79µM	.	?	?	.
O=C(O/N=C\c1ccc(N2CCCCC2)c([N+](=O)[O-])c1)c1c(F)cccc1F	14µM	?	?	?	.
C=Cc1ccc(S(=O)(=O)O)cc1	.[12.7 µM]	/	/	/	.
CC(C)OC(=O)CSc1nc(-c2ccc(F)cc2)nc2ccc(F)cc12	.	.	.	.	.
CCC(=O)Nc1nc(=S)ss1	8.9µM	?	.	?	.
Cc1ccc(-c2noc(CCC(=O)Nc3ccc(F)cc3Cl)n2)cc1	.	.	.	.	.
Nc1ncnc2c1nc(Br)n2[C@@H]1O[C@@H]2COP(=O)(O)O[C@H]2[C@H]1O	/	.	.	/	.
CCn1c(=O)c(C(=O)CN2c3ccccc3CC2C)c(N)n(Cc2ccccc2)c1=O (stereo not given)	22.4µM	?	?	35.5µM	.
CN(C)CCCNc1nc2cc(-c3ccc4c(ccn4C)c3)sc2c(=O)n1C	/	/	/	/	.
CC(=O)N1CCN(C(=S)c2ccc(-c3ccc(Cl)cc3)o2)CC1	3.98µM	.	?	.	.
Nc1sc2c(c1C(=O)NC1CCS(=O)(=O)C1)CCCC2 (stereo not given)	7.9µM	.	.	.	.
O=C(Nc1cc([N+](=O)[O-])ccc1N1CCCC1)c1ccco1	50µM	.	.	.	.
COc1cccc(Nc2sc(C(=O)c3ccc4c(c3)OCO4)c(N)c2S(=O)(=O)c2ccccc2)c1	.	.	.	.	.
O=C(NCc1ccco1)c1cccnc1-c1nc2ccccc2s1	?	?	79µM	.	.
COC(=O)c1ccc(N2C(=O)CC(SCCN)C2=O)cc1 (stereo not given)	14.1µM	.	?	.	.
COc1ccccc1N(CC(=O)Nc1cc(C)cc(C)c1)S(C)(=O)=O	.	.	.	.	.
COc1ccc(C2NC(c3ccc4c(c3)OCO4)=CC(c3ccccc3O)N2)cc1OC (stereo not given)	/	.	.	/	/
O=C(O)CCc1ccc(-c2ccccc2)n1Cc1ccco1	32µM	.	?	50µM	.
CSc1ccc(CCNC(=O)c2ccc3c(c2)nc2n3CCCCC2)cc1	.	.	.	.	.
CCOC(=O)C(=NCCOC)NNc1cc(Cl)ccc1Cl	39.8µM	.	?	?	.
COc1ccc(Cn2cc(Cn3c4ccccc4c(=O)n3C(C)C)nn2)cc1	/	/	/	/	.
CCN1CCCC1CNCc1ccccc1OCc1ccc(F)cc1 (stereo not given)	56µM	.	.	.	.
Cc1ccc(-c2nc3sccn3c2Nc2ccccc2C)cc1	13µM	?	45µM	7.1µM	.
Cc1cc(C)c2c(CC(=O)N(Cc3ccc(N(C)C)cc3)Cc3ccco3)coc2c1	11µM	?	13µM	10µM	.
SMILES	G9a block	HP1b chromo inh	JMJD2A Tudor	BAZ2B inh	GLS inhibitor
COc1ccc(OCC(=O)Nc2ccc3c(c2)OCO3)cc1	?	.	.	.	.
COc1ccccc1C(=O)NN(C)C1=NS(=O)(=O)c2ccccc21	.	.	.	.	.
CCOc1ccc(N(C)c2ccc(/C=C3/SC(=S)NC3=O)cc2)cc1	/	?	3.5µM	50µM	.
COC(=O)c1cccc(-c2ccc(C(c3c(C)[nH][nH]c3=O)c3c(C)[nH][nH]c3=O)o2)c1	2.24µM	?	56.2µM	39.8µM	?
CCCCCCCCCCCCCCCC(=O)OC[C@@H](COP(=O)([O-])OCC[N+](C)(C)C)OC(=O)CCCCCCCCCCCCCCC	/	/	/	/	.
CN1CCN(c2ccccc2NC(=O)c2ccc(-c3ccc(Cl)cc3Cl)o2)CC1	45µM	.	?	?	.
CCC(=O)Nc1nnc(S(=O)(=O)N2CCc3ccccc32)s1	.	.	.	?	.
CC(=O)N/C(=C\c1ccccc1)C(=O)NC(C)C(=O)O (stereo not given)	56.2µM	.	.	.	.
Cc1ccc(C)c(Nc2nc3c(S(=O)(=O)c4ccc(C(C)C)cc4)nnn3c3ccsc23)c1	.	.	.	79.4µM	.
Cc1ccn2c(c1)nc(=O)c1cc(S(=O)(=O)N3CCCCC3)ccc12	.	.	.	.	?
O=C(c1ccc2c(=O)n(CC3CCCO3)c(=S)[nH]c2c1)N1CCN(C(=O)c2ccco2)CC1 (stereo not given)	/	.	?	/	/
Cc1ccc(CNC(=O)CCS(=O)(=O)c2cccc3nsnc23)cc1	.[12.7 µM]	.	.	.	.
COc1ccc(NC(=S)NCCCCCC(=O)C[N+](=O)[O-])cc1	22µM	?	.	?	.
Cc1cccc(-c2nnc(SCc3cc(=O)c4cccc(Cl)c4[nH]3)n2C)c1	.	.	.	.	.
Cc1cccc(C(=O)Nc2cccc(OC(=O)c3cccc(C)c3)c2)c1	.[12.7 µM]	.	.	.	.
Cc1ccc(C(C)C)c(OCC(=O)NN=C(CCl)CCl)c1	/	/	/	56µM	/
CC(C)(C)c1nnc(NC(=O)C2CC(=O)N(CCc3ccc(F)cc3)C2)s1 (stereo not given)	32µM	.	.	.	.
CC(C)=CCC/C(C)=C/CNC(=O)C[C@H]1C[C@H](C(=O)N2CCCCC2)[C@@]2(CCc3ccccc3)c3[nH]c4cc(-c5ccco5)ccc4c3CCN2C1=O	/	.	.	/	.
CCOc1ccc(C2c3c(ncn(-c4ccccc4)c3=N)Oc3ccc4ccccc4c32)cc1OCC (stereo not given)	/	/	39.8µM	/	/
COC(=O)c1ccccc1-c1ccc(/C=N/Nc2nc(N3CCCC3)nc(N3CCCC3)n2)o1	/	.	.	.	.
O=C1NC(=S)S/C1=C/c1ccc(N2CCOCC2)o1	4.47µM	35.5µM	39.8µM	20µM	.
CCCCN(Cc1cccs1)S(=O)(=O)c1cc(-c2cc(C)no2)ccc1C	.	.	.	.	.
CN[C@@H]1[C@H](O[C@H]2[C@@H](O[C@@H]3[C@@H](O)[C@@H](O)[C@@H](N=C(N)N)[C@@H](O)[C@@H]3N=C(N)N)O[C@@H](C)[C@]2(O)CO)O[C@H](CO)[C@@H](O)[C@@H]1O	.[21.5 µM]	/	/	/	/
COc1cccc(CNC(=O)c2ccc(CS(=O)Cc3ccccc3Cl)o2)c1 (stereo not given)	/	/	/	/	.
COc1ccc(N2C(=O)[C@@H]3[C@H](C2=O)[C@H](C(=O)c2ccc(OC(C)=O)cc2)N2N=CC=C[C@@H]32)cc1	3.5µM	/	/	?	/
Cc1c(C(=O)OCC2CCCO2)[nH]c2c1C(=O)CC(c1ccco1)C2 (stereo not given)	18µM	?	?	22µM	.
COc1cccc(C(=O)N2CCC2(C)C(=O)O)c1 (stereo not given)	/	/	/	/	.

Screening data (PubChem BioAssay)
